Data published in PubChem BioAssay.
Active and inactive are the calls of the source. Unless noted, the rule behind the calls is not given here.

Assays:
[1] = anti-His antibody binders, primary screen, artefact control for SMM control protein annotation, biochemical, small-molecule microarray, 635 nm fluorescence (AID 1128); conditions: anti-His Alexa647 antibody binding, higher = more signal;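 note: score merges feature fluorescence with signal-to-noise for each printed compound spot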
[2] = system: Human papillomavirus type 1a E7 protein (residues 1-88); test: HPV1a E7 small-molecule binders, primary screen, biochemical, small-molecule microarray, residues 1-88, 635 nm (AID 1129); conditions: small-molecule microarray binding, fluorescence 635 nm; higher = more signal
[3] = biological target: Focal adhesion kinase 1 (Homo sapiens) (UniProt Q05397); test: small-molecule microarray binders of FAK, primary screen, biochemical, 635/667 nm fluorescence, BSA, DTT (AID 1130); conditions: PTK2 binding, 635 nm fluorescence, higher = more signal;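 note: composite of spot emission at 667 nm and signal to noise over triplicate slides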
Chain of Focal adhesion kinase 1 (Homo sapiens) (Q05397 whole entry, looked up): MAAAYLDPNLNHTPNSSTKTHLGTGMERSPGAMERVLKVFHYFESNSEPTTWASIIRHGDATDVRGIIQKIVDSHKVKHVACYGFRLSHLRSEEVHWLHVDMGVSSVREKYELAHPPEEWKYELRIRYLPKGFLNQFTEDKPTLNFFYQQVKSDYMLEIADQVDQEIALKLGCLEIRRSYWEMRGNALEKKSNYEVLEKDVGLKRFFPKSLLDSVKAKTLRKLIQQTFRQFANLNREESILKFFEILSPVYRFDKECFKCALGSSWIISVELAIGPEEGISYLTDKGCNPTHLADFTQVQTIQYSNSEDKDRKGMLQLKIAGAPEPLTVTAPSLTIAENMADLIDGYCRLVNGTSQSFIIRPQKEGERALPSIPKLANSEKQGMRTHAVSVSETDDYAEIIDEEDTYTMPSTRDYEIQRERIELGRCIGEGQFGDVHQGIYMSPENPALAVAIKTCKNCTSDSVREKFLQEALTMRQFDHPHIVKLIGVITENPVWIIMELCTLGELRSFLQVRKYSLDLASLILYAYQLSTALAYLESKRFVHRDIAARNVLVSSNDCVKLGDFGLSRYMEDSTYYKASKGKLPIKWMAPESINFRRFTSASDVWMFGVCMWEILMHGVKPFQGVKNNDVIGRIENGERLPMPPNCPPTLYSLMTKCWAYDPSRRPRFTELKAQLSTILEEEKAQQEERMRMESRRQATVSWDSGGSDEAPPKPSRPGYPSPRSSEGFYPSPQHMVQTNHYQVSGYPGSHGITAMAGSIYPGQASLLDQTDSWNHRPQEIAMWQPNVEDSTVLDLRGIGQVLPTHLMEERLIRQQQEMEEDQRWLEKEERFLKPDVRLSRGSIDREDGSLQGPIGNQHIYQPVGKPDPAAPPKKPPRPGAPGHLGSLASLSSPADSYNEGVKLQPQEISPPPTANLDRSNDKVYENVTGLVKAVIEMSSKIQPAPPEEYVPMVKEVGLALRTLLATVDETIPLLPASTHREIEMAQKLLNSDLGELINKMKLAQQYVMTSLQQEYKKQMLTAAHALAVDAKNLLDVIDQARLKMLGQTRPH

[4] = system: Fibrinogen (Alexa647-labelled); test: fibrinogen binders on compound microarrays, profiling panel, artefact control for SMM control-protein annotation, biochemical, small-molecule microarray, 635/667 nm fluorescence (AID 1131); conditions: fibrinogen-A647 binding fluorescence, higher = more signal;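 note: z-score merges 667 nm fluorescence with per-spot signal-to-noise over triplicate slides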
[5] = biological target: Follistatin (Homo sapiens) (UniProt P19883); test: follistatin binders on small-molecule microarrays, primary screen, biochemical, small-molecule microarray, 635/667 nm fluorescence (AID 1132); conditions: FST binding, 635 nm fluorescence, higher = more signal
Chain of Follistatin (Homo sapiens) (P19883 whole entry, looked up): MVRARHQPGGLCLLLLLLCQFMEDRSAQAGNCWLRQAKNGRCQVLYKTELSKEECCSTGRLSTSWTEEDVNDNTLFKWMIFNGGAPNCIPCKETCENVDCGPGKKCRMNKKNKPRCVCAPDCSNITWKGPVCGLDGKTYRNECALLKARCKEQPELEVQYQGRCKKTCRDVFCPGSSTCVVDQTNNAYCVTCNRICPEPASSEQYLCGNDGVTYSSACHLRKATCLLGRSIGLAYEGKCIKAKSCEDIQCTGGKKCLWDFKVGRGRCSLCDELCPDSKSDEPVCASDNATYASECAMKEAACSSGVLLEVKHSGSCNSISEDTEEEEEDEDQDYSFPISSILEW

[6] = biological target: Fibroblast growth factor 2 (Homo sapiens) (UniProt P09038); test: FGF2 binders on small-molecule microarrays, primary screen, biochemical, small-molecule microarray, 635/667 nm fluorescence (AID 1133); conditions: small-molecule microarray binding, FGF2, fluorescence 635/667; higher = more signal
Chain of Fibroblast growth factor 2 (Homo sapiens) (P09038 whole entry, looked up): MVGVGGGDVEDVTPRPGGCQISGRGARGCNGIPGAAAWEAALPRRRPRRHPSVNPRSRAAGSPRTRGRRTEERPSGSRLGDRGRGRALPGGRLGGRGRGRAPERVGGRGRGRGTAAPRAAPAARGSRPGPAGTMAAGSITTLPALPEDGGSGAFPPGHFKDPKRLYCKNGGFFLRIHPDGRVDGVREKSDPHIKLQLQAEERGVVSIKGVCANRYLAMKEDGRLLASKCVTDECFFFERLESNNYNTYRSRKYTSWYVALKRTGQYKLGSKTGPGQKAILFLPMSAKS

[7] = mitochondrial membrane potential change in A549 cells, profiling panel, cell-based, JC-1 fluorescence, basal, 24 h, 100 nL (AID 1138); conditions: higher = more signal;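 note: A549 lung adenocarcinoma cells under basal conditions with no added stimulus; test concentration not given here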
Lefty1 = Lefty1 binders on small-molecule microarrays, primary screen, biochemical, small-molecule microarray, 635/667 nm fluorescence (AID 1139); conditions: small-molecule microarray binding, fluorescence 635/667; higher = more signal
[8] = system: wheat germ agglutinin (Triticum aestivum), Alexa647-labelled; test: wheat germ agglutinin binders on compound microarrays, profiling panel, artefact control for SMM control-protein annotation, biochemical, small-molecule microarray, 635/667 nm fluorescence (AID 1140); conditions: WGA-A647 binding, 635 nm fluorescence, higher = more signal;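 note: score merges 667 nm feature emission with signal to noise over triplicate slides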
[9] = biological target: Luciferin 4-monooxygenase (Photinus pyralis) (UniProt P08659); test: firefly luciferase enzyme inhibitors, primary screen, biochemical, luminescence, purified enzyme, 2006 set (AID 1141); conditions: SteadyGlo luminescence, 30 min, higher = more signal, called active from +8 up or from −8 down;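 note: cell-free assay with purified firefly luciferase at 100 ng per well in PBS; test concentration not given here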
Chain of Luciferin 4-monooxygenase (Photinus pyralis) (P08659 whole entry, looked up): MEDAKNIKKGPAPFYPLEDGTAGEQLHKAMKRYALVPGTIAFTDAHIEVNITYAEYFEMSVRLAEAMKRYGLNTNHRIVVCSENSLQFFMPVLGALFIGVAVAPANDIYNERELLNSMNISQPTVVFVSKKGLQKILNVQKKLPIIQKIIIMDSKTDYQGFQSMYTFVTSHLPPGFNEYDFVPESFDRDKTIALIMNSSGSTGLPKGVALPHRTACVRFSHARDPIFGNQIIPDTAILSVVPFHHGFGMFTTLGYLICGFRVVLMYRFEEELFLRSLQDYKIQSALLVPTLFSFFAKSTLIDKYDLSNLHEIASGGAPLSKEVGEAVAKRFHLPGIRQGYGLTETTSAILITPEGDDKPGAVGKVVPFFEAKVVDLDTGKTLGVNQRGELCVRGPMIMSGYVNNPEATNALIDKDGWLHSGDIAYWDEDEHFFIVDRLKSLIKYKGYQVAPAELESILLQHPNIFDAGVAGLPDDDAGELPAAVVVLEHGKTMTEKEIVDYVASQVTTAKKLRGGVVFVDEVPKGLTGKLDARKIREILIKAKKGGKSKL

[10] = system: Wnt5a (protein binding on small-molecule microarray); test: Wnt5a binders on small-molecule microarray, primary screen, biophysical, 635/667 nm fluorescence (AID 1142); conditions: 635 nm fluorescence, higher = more signal;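 note: fluorescence read at 667 nm with signal to noise per printed feature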
[11] = cell viability in Huh7 cells, primary screen, cytotoxicity control for HCV replication inhibitor project, CellTiter-Glo luminescence, basal, 48 h (AID 1143); conditions: Huh7 HCV replicon, higher = more signal, called active from +8 up or from −8 down;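 note: Huh7 hepatoma cells carrying a hepatitis C replication reporter with no stimulus; test concentration not given here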
[12] = P. aeruginosa biofilm formation inhibitors, primary screen, PAO1 strain, BacTiter-Glo luminescence, LB-PBS (AID 1144); conditions: 12 h, higher = more signal
[13] = CREB reporter modulators without forskolin, primary screen, cell-based, PC12, CRE-LacZ reporter, unstimulated (AID 1145); conditions: no forskolin, luminescence, 4.5 h, higher = more signal, called active from +8 up or from −8 down
[14] = CREB reporter modulators under forskolin, primary screen, cell-based, PC12, CRE-LacZ reporter, forskolin-stimulated (AID 1146); conditions: luminescence, 4.5 h, higher = more signal, called active from +8 up or from −8 down;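 note: PC12 cells with 6xCRE LacZ reporter stimulated by forskolin 10 µM; beta-galactosidase reporter signal reflecting CREB driven transcription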
[15] = biological target: Streptavidin (Streptomyces avidinii) (UniProt P22629); test: streptavidin binders on small-molecule microarray, primary screen, artefact control for SMM compound annotation, biophysical, 635/667 nm fluorescence (AID 1147); conditions: streptavidin binding, higher = more signal;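 note: signal reflects streptavidin binding to arrayed compounds as a control protein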
Chain of Streptavidin (Streptomyces avidinii) (P22629 whole entry, looked up): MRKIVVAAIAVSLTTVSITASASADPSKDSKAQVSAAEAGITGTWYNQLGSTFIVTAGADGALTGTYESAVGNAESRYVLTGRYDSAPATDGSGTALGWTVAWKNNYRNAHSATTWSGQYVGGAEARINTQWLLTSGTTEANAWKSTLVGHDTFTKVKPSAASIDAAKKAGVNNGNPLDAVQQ

[16] = small-molecule binders of probe aInhba, primary screen, biochemical, small-molecule microarray, 635/667 nm fluorescence (AID 1148); conditions: higher = more signal;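 note: score merges 667nm spot fluorescence with signal-to-noise for antibody binding to printed compounds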
Torsin-1A (Homo sapiens) [17] = biological target: Torsin-1A (Homo sapiens) (UniProt O14656); test: torsin A binders from cell lysate, primary screen, small-molecule microarray, wild-type, 635/667 nm (AID 1149); conditions: COS7 hTOR1A-WT lysate, 635 nm fluorescence, higher = more signal
Chain of Torsin-1A (Homo sapiens) (O14656 whole entry, looked up): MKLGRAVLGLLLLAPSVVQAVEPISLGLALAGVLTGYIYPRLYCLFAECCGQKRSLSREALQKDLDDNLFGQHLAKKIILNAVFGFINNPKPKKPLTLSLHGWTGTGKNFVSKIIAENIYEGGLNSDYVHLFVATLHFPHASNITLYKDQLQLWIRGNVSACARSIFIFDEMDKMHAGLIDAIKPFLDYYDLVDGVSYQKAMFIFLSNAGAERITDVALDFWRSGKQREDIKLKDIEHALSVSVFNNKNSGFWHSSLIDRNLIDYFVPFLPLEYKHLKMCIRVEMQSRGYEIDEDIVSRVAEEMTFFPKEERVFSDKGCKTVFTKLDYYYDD

Torsin-1A (Homo sapiens) [18] = biological target: Torsin-1A (Homo sapiens) (UniProt O14656); test: small-molecule binders of mutant TOR1A in lysate, primary screen, cell lysate, small-molecule microarray, COS7 lysate, 635/667 nm fluorescence (AID 1150); conditions: COS7 hTOR1A mutant lysate, 635 nm fluorescence, higher = more signal;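 note: score pools 667 nm emission and signal to noise measuring lysate protein binding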
[19] = system: Sonic hedgehog protein (Shh); test: small-molecule binders of Shh protein, primary screen, biochemical, small-molecule microarray, 635/667 nm fluorescence (AID 1151); conditions: small-molecule microarray binding, 635 nm fluorescence; higher = more signal;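 note: Shh protein binding to compounds spotted on small-molecule microarray slides; score combines spot fluorescence intensity with signal-to-noise across triplicate slides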

Structure (SMILES) | composite z-score [1] | composite z-score [2] | composite z-score [3] | composite z-score [4] | composite z-score [5] | composite z-score [6] | z-score [7] | composite z-score (Lefty1) | composite z-score [8] | z-score [9] | composite z-score [10] | z-score [11] | z-score [12] | z-score [13] | z-score [14] | composite z-score [15] | composite z-score [16] | composite z-score (Torsin-1A (Homo sapiens) [17]) | composite z-score (Torsin-1A (Homo sapiens) [18]) | composite z-score [19]
COC(=O)[C@@]1(Cc2ccc(OC)cc2)[C@H]2c3cc(C(=O)N(C)C)n(CCN4CNCC4=O)c3C[C@H]2CN1C(=O)c1ccccc1 | 0.492 | 0.803 | 0.598 | 0.151 | -0.589 | -0.294 | 1 | -0.44 | 0.459 | 2.82 (inactive) | 0.0523 | -0.582 (inactive) | 0.726 (inactive) | -0.754 (inactive) | -0.403 (inactive) | 0.494 | -0.0736 | -0.322 | -0.502 | -2.07
CCOC(=O)[C@H]1C/C=C/C[C@H](C(=O)OCC)C(=O)O[C@H]2[C@@H](OC)O[C@H](CO)[C@@H](OC(=O)Nc3ccc(C#N)cc3)[C@@H]2OC1=O | 0.514 | 0.45 | 0.499 | -0.274 | 0.336 | 0.121 | -1.92 | 0.519 | 0.852 | 0.215 (inactive) | 0.121 | -6.66 (inactive) | -2.89 (inactive) | -1.29 (inactive) | -1.66 (inactive) | -0.576 | -0.128 | 0.392 | 1.08 | 0.673
C=CCC(OC(C)=O)[C@@H]1[C@@H](N(Cc2ccc(-c3ccccc3)cc2)C(=O)Cc2ccc(F)cc2)c2cc(OCCCO)ccc2N1C(=O)c1ccc(-c2ccccc2)cc1 (stereo not given in full) | -0.414 | -1.03 | -0.0744 | 0.259 | 0.267 | -0.297 | 0.796 | -0.0123 | -0.217 | 1.03 (inactive) | -0.163 | -1.13 (inactive) | -0.757 (inactive) | -1.23 (inactive) | -0.0988 (inactive) | 0.711 | -0.157 | -0.628 | -0.222 | 0.249
C#CCNC(=O)[C@H](Cc1ccccc1)NC(=O)CCC(=O)O | -1.08 | -0.912 | -0.318 | -1.74 | -1.69 | -0.246 | -0.68 | -0.804 | -1.19 | 0.0223 (inactive) | -0.0994 | 0.0187 (inactive) | 0.743 (inactive) | 0.656 (inactive) | 0.301 (inactive) | -0.869 | -0.146 | 0.119 | 0.544 | -0.192
O=C1NC(=O)C2C1C=CC(C(O)c1cccc3ccccc13)N2Nc1ccccn1 (stereo not given) | 1.97 | 0.158 | 0.132 | -0.207 | 0.169 | 0.11 | 1.55 | -0.34 | 0.0591 | 0.135 (inactive) | 0.0051 | 0.697 (inactive) | -0.484 (inactive) | -0.522 (inactive) | -0.285 (inactive) | 0.278 | 0.185 | 0.16 | 0.231 | -0.516
COc1ccc(CCNC(=O)[C@@]2(C)c3ccccc3C(=O)N(Cc3cc(F)cc(C(F)(F)F)c3)[C@H]2c2ccc(CO)cc2)cc1 | 0.421 | 0.682 | 0.212 | 0.0066 | 0.179 | 0.132 | -0.233 | -0.953 | 0.606 | -0.947 (inactive) | 0.126 | -4.52 (inactive) | 1.3 (inactive) | 0.001 (inactive) | -1.28 (inactive) | -0.55 | -0.0791 | -0.621 | -0.0937 | -0.0895
COCCOC(=O)N1C(=O)[C@@]2(c3cc(C#CCNC(N)=O)ccc31)[C@H](C(=O)NC[C@H](O)c1ccccc1)[C@H]1C(=O)O[C@H](c3ccccc3)[C@H](c3ccccc3)N1[C@@H]2c1ccccc1OCCO | 1.06 | 0.769 | 0.564 | 0.762 | 1.07 | 0.73 | -1.08 | 0.946 | 0.592 | -0.533 (inactive) | 0.8 | -0.417 (inactive) | -0.0351 (inactive) | -0.199 (inactive) | -0.972 (inactive) | -0.198 | 0.801 | 0.403 | 0.593 | 1.08
CCCN1C(=O)[C@]2(CCS(=O)(=O)c3ccccc3)N=C(c3ccc(OCCCO)cc3)O[C@@H]2c2ccccc21 | 1.02 | 1.21 | 0.554 | 0.967 | 0.958 | 0.408 | 0.535 | 0.576 | 0.737 | 0.54 (inactive) | 0.419 | -4.93 (inactive) | -1.32 (inactive) | -0.254 (inactive) | -1.53 (inactive) | 1.24 | 0.0475 | 1.33 | 1.24 | 1.13
CCCCCC1=C2CNC(CCC)(C(=O)OC)C=C2C(C)C1=O (stereo not given) | -0.252 | 0.859 | 0.682 | -0.288 | -0.249 | 0.0833 | 0.424 | -0.444 | -0.0925 | 0.443 (inactive) | 0.0324 | -0.86 (inactive) | 0.617 (inactive) | -0.751 (inactive) | 0.974 (inactive) | 0.441 | 0.345 | -0.449 | 0.0188 | 0.368
Cc1ccc(C(C)CC(O)C2C=CC3C(=O)N(C)C(=O)C3N2NC(=O)OC(C)(C)C)o1 (stereo not given) | 1.65 | 1.01 | 0.759 | 0.314 | 0.997 | 0.48 | -0.475 | 0.444 | 0.563 | -1.3 (inactive) | 0.376 | 0.963 (inactive) | 0.399 (inactive) | 0.0569 (inactive) | -0.0179 (inactive) | 1.22 | 0.4 | 0.204 | 1.05 | 0.245
